For one assay, the target named is Albumin (Bos taurus) (UniProt P02769). As to the kind of experiment: bovine serum albumin binders on microarray, profiling panel, artefact control for SMM control protein annotation, biochemical, small-molecule microarray, Alexa647 label, 635/667 nm fluorescence (AID 1118).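 Note: score merges 667 nm emission intensity and signal-to-noise per printed compound spot.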 The settings on record: BSA-A647 binding, fluorescence 635 nm, higher = more signal.
Assay [1] can be described thus: small-molecule microarray binders of probe aXIP, primary screen, biochemical, NeuroSMM set, 635/667 nm fluorescence (AID 1119).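 Note: probe is the protein aXip251-270 applied at 1 µg/mL to compound-printed slides; binding of probe to printed compounds measured as 667 nm fluorescence plus signal to noise.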 The settings on record: higher = more signal, called active from +8 up or from −8 down.
The nature of assay [2]: small-molecule binders of probe aNOTCH3, primary screen, biochemical, small-molecule microarray, 635/667 nm fluorescence (AID 1120).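 Note: probe is a biotin-tagged antibody raised against NOTCH3 rather than NOTCH3 protein; score merges spot fluorescence near 667 nm with spot signal to noise.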 The settings on record: higher = more signal.
The nature of assay [3]: small-molecule binders of probe aNOTCH2, primary screen, biochemical, small-molecule microarray, 635/667 nm fluorescence (AID 1121).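 Note: score merges feature fluorescence read at 667 nm with its signal to noise.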 The settings on record: higher = more signal.
For assay [4], the target named is Carbonic anhydrase 2 (Homo sapiens) (UniProt P00918). As to the kind of experiment: CAII small-molecule binders, profiling panel, biochemical, small-molecule microarray, Alexa647-labelled CAII (AID 1122). The settings on record: CAII-A647 binding fluorescence, higher = more signal.
The nature of assay [5]: COS7 lysate on small-molecule microarray, probe aHis, 635 nm (AID 1123).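 Note: z-score combines 667nm fluorescence intensity with signal-to-noise per printed compound spot.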 Conditions: COS7 cell lysate, fluorescence, higher = more signal.
Assay [6] can be described thus: compound binding in COS7 lysate, probe aLAP1, primary screen, cell lysate, small-molecule microarray (AID 1124).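 Note: lysate comes from COS7 cells expressing LAP1 and is applied at 0.3 µg/mL; score merges spot fluorescence near 667 nm with signal-to-noise over triplicate slides.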 Conditions: probe aLAP1, fluorescence, higher = more signal.
A further assay concerns Sam68 (KHDRBS1). As to the kind of experiment: Sam68 small-molecule binders, primary screen, biochemical, small-molecule microarray, 635 nm fluorescence (AID 1125).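 Note: score merges 667 nm channel intensity with signal to noise over triplicate slides.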 Conditions: small-molecule microarray binding, higher = more signal.
In assay [7] the test system is Chordin-like protein 2 (CHRDL2). Put plainly: CHRDL2 small-molecule binders, primary screen, biochemical, small-molecule microarray, 635 nm fluorescence (AID 1126).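 Note: printed compound slides probed with Chrdl2 protein at 4 µg/mL for 1 h at 4 C; score merges 667 nm emission intensity with signal to noise over three replicate slides.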 Conditions: small-molecule microarray binding, fluorescence 635 nm; higher = more signal.
The target in assay [8] is Concanavalin-A (Canavalia ensiformis) (UniProt P02866). As to the kind of experiment: ConA small-molecule binders, primary screen, artefact control for SMM control protein annotation, biochemical, small-molecule microarray, Alexa647 label, 635 nm (AID 1127).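 Note: z combines 667 nm emission intensity with signal-to-noise across three replicate slides.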 Conditions: ConA-A647 binding fluorescence, higher = more signal.
Chain of Concanavalin-A (Canavalia ensiformis) (P02866 whole entry, looked up): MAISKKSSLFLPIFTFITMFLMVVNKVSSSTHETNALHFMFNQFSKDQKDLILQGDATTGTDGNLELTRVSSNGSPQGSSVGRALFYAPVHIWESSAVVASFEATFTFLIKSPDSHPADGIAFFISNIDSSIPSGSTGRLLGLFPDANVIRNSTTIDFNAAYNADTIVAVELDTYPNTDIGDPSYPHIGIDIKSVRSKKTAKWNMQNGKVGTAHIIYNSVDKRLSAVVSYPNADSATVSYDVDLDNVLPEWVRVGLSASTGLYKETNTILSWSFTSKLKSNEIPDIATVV

The structures appear in SMILES notation. Where “and” joins values, the source holds several entries; their conditions need not be identical. Equal entries are not always repeated. Calls of active or inactive are those of the source.

These results are taken from PubChem BioAssay.

Chain of Albumin (Bos taurus) (P02769 whole entry, looked up): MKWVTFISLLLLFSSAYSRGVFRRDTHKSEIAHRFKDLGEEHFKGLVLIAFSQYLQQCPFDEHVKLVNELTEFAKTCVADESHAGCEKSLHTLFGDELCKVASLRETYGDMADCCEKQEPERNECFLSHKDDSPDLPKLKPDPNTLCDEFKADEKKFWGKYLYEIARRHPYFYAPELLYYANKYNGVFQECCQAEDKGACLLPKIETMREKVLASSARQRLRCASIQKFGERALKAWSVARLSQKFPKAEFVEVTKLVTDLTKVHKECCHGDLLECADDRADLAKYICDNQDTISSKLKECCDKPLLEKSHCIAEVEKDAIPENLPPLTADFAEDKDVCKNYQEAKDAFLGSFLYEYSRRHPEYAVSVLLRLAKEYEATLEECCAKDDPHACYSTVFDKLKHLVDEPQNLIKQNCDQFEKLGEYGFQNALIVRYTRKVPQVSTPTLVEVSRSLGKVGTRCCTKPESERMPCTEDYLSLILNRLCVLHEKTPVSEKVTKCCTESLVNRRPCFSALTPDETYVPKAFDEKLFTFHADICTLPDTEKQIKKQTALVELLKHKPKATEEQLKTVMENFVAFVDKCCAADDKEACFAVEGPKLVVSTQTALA

Regarding `C=CCN(C(=O)C(c1cccs1)N(C(=O)/C=C\C(=O)O)c1c(Cl)cccc1CO)c1ccc(OC)cc1` (stereo not given), the composite z-score with Albumin (Bos taurus) is -0.464 and -0.473; in assay [2], -0.374 and -0.246; in [3], -0.179 and -0.127; in [4], 0.819 and 0.837; in assay [5] it was 1.8 and 0.329; in assay [6] it was 0.78 and 0.281. Also, the composite z-score in the assay with Sam68 (KHDRBS1) was -0.818 and -0.2; in [7] it was -4.02 and -0.896; in assay [8] it was -0.772 and -1.14. Also, in [1], the composite Z-score was -0.244 (inactive) and 0.222 (inactive).

`C=CCN(Cc1ccccc1)C(=O)C(c1cccs1)N(C(=O)/C=C\C(=O)O)c1c(Cl)cccc1CO` (stereo not given): the composite z-score with Albumin (Bos taurus) is -0.248 and -1.84; in assay [2], -0.437 and -0.491; in [3] it was -0.155 and -0.0772; in assay [4], -0.393 and -0.843; in assay [5] it was -0.665 and -0.537; in assay [6] it was -0.657 and -0.277. The composite z-score with Sam68 (KHDRBS1) is -0.84 and -2.12; in assay [7] it was -1.64 and -2.62; in [8] it was -1.52 and -1.86. For the same compound, the composite Z-score in assay [1] is 0.0723 (inactive) and -1.07 (inactive).

Consider `COC(=O)C1=C(C)N(Cc2ccccc2)C2=C3C(=O)CCC[C@@H]3[C@@](O)(C(=O)OC)C(=O)N2[C@@H]1c1ccccc1`, for which the composite z-score was 0.0476 and 0.354 with Albumin (Bos taurus); -0.0077 and 0.178 in assay [2]; -0.125 and -0.114 in assay [3]; 0.362 and 0.0465 in assay [4]; 0.0949 and 0.111 in assay [5]; -0.0012 and 0.0654 in assay [6]. The composite z-score in the assay with Sam68 (KHDRBS1) is 0.368 and -0.0561; in [7], 0.674 and 0.24; in assay [8], 0.596 and -0.917. In addition, the composite Z-score in assay [1] was -0.0521 (inactive) and -0.191 (inactive).

Regarding `O=c1n(-c2ccccc2)c(=O)n2n1CC[C@@H]1C(=NOC[C@@H](O)COCc3ccco3)[C@H]3O[C@H]3[C@@H](O)[C@@H]12`, the composite z-score with Albumin (Bos taurus) was -0.73 and 0.143; in assay [2], -0.173 and -0.268; in [3], -0.122 and -0.174; in assay [4] it was -0.14 and 0.0148; in assay [5] it was -0.251 and -0.862; in assay [6], -0.0025 and -0.111. Besides, the composite z-score is 0.623 and -0.34 in the assay with Sam68 (KHDRBS1); 1.31 and 0.628 in assay [7]; -0.331 and 0.101 in assay [8]. The composite Z-score in assay [1] is -0.014 (inactive) and 0.545 (inactive).

For the compound `CC(C)CCN1CCc2nc(-c3ccccc3)c3c(c2C1)CO[C@@H](C)C3`, the composite z-score with Albumin (Bos taurus) was 0.69; in [2], -0.0362; in assay [3], -0.16; in [4] it was 0.15; in assay [5], 0.463; in [6], -0.616. Also, the composite z-score was found to be 1.06 in the assay on Sam68 (KHDRBS1), 0.656 in [7] and 0.263 in [8]. For the same compound, in assay [1], the composite Z-score is -0.835 (inactive).

Regarding `CCOC(=O)c1ccc(NC(=O)O[C@H]2[C@H](OC(=O)Nc3ccccc3)[C@H](OC(=O)Nc3ccccc3)[C@@H](OC)O[C@@H]2CO)cc1`, the composite z-score with Albumin (Bos taurus) is 0.783 and 0.754; in assay [2], 0.583 and 0.228; in assay [3], 0.121 and -0.0858; in assay [4] it was 0.46 and 0.771; in [5] it was 2.66 and 2.3; in [6], 0.708 and 1.11. For the same compound, the composite z-score with Sam68 (KHDRBS1) was 1.31 and 1.3; in assay [7], 0.292 and 0.142; in assay [8] it was 1.19 and 1.15. Moreover, the composite Z-score in assay [1] is 1.13 (inactive) and 0.14 (inactive).

In the case of `CC(C)=NO[C@@H](C)c1cc(-c2c(C)cc(C)cc2C)no1`, the composite z-score was 0.0075 with Albumin (Bos taurus); -0.181 in assay [2]; -0.181 in assay [3]; -0.223 in assay [4]; -0.177 in assay [5]; 0.214 in assay [6]. The composite z-score with Sam68 (KHDRBS1) was -0.228; in [7], 0.227; in [8], 0.154. Further, the composite Z-score in assay [1] was 0.454 (inactive).

On to `C=CCN(C(=O)C1N(c2c(Cl)cccc2CO)C(=O)C2C(C(=O)O)C3C=CC21O3)C(C)(C)C` (stereo not given), for which the composite z-score in the assay with Albumin (Bos taurus) was 0.393 and -0.872; in assay [2] it was -0.479 and -0.47; in [3], -0.253 and -0.185; in [4], 0.791 and -0.713; in [5], -0.556 and -0.856; in [6], -0.0145 and -0.779. Also, the composite z-score is -1.2 and -2.06 in the assay on Sam68 (KHDRBS1); -2.06 and -2.92 in assay [7]; -1.09 and -0.331 in [8]. For the same compound, the composite Z-score in [1] was 0.0388 (inactive) and -0.166 (inactive).

With `O=C1NC(=O)C2C1C=CC(C(O)c1ccc([N+](=O)[O-])cc1)N2Nc1ccc(Cl)cc1Cl` (stereo not given), the composite z-score was 0.933 and 0.732 in the assay with Albumin (Bos taurus); 0.0597 and 0.133 in [2]; 0.0454 and 0.153 in assay [3]; 0.483 and 0.751 in assay [4]; 2.95 and 2.03 in assay [5]; 0.673 and 1.28 in [6]. For the same compound, the composite z-score in the assay on Sam68 (KHDRBS1) was 0.415 and 0.584; in assay [7], -0.532 and -0.0926; in assay [8], 0.738 and 0.461. For the same compound, the composite Z-score in assay [1] is -0.35 (inactive) and -0.195 (inactive).

As for `C=CCN(C(=O)C(c1cccs1)N(CCOCCO)C(=O)/C=C\C(=O)O)C(C)(C)C` (stereo not given), the composite z-score in the assay with Albumin (Bos taurus) was -0.503 and -0.823; in assay [2], -0.387 and -0.349; in assay [3] it was -0.148 and -0.126; in assay [4], 0.847 and 0.9; in assay [5], -0.851 and 0.606; in assay [6] it was -0.957 and 0.0378. Moreover, the composite z-score in the assay with Sam68 (KHDRBS1) is -1.33 and -0.246; in [7] it was -2.31 and -1.58; in assay [8], -1.4 and -1.67. Moreover, the composite Z-score in [1] was -0.48 (inactive) and -0.0662 (inactive).

On to `C=CCN(CCCCC)C(=O)C1N(CCCCCCO)C(=O)C2C(C(=O)O)C3C=CC21O3` (stereo not given), for which the composite z-score with Albumin (Bos taurus) was -1.03 and 0.785; in [2], -0.374 and -0.327; in [3] it was 0.316 and -0.193; in [4], 0.85 and 0.83; in assay [5], 0.66 and 0.309; in [6], 0.752 and -0.289. For the same compound, the composite z-score in the assay on Sam68 (KHDRBS1) was -0.408 and -1.45; in assay [7] it was -3.13 and -1.54; in assay [8], -0.556 and -1.47. Moreover, the composite Z-score in [1] is 0.207 (inactive) and 0.382 (inactive).

Turning to `CO[C@H]1COC(=O)CC=C[C@@H](C)COC(=O)[C@@H](OCc2ccccc2)C=C[C@@H]1C`, the composite z-score was -0.853 in the assay with Albumin (Bos taurus); -0.307 in assay [2]; -0.179 in [3]; -0.297 in [4]; -0.173 in assay [5]; 0.106 in [6]. The composite z-score was -0.239 with Sam68 (KHDRBS1), 1.23 in assay [7] and -1.64 in [8]. In assay [1], the composite Z-score is 0.528 (inactive).

For the compound `COC(=O)C1=C(C)N(Cc2ccccc2)C2=C3C(=O)N(c4ccccc4)C(=O)[C@@H]3[C@@](O)(C(=O)OC)C(=O)N2[C@@H]1c1ccccc1`, the composite z-score with Albumin (Bos taurus) is 0.361 and 0.207; in assay [2] it was 0.236 and 0.116; in assay [3], -0.0767 and -0.101; in [4] it was 0.46 and 0.7; in [5], 0.241 and 0.608; in assay [6], 0.171 and 0.983. The composite z-score is 0.462 and 1.13 in the assay on Sam68 (KHDRBS1); 0.513 and 0.402 in [7]; -0.196 and 0.475 in [8]. The composite Z-score in assay [1] was 0.0519 (inactive) and 0.0894 (inactive).

Turning to `COC(=O)c1c2oc(c1C(=O)OC)C(=O)N[C@@H](Cc1ccccc1)Cn1cc(nn1)C1(CCCCC1)NC(=O)N[C@H](CO)CC2`, the composite z-score is -0.14 and 0.517 with Albumin (Bos taurus); 0.13 and 0.0613 in [2]; 0.0165 and -0.0761 in assay [3]; 0.713 and -0.0749 in [4]; 1.72 and 0.833 in [5]; 0.376 and 0.0667 in assay [6]. The composite z-score in the assay on Sam68 (KHDRBS1) was 1.08 and 0.939; in [7], 0.518 and 0.124; in assay [8] it was 0.634 and 0.427. In assay [1], the composite Z-score was 0.167 (inactive) and 0.77 (inactive).

As to `CC(CO)N1C(=O)[C@@H]2C3C(=O)OCCC=C[C@H]3OC23C=CCN(c2ccc4ccccc4c2)C(=O)[C@@H]13` (stereo not given in full), the composite z-score with Albumin (Bos taurus) was -0.452 and 0.947; in assay [2] it was -0.1 and -0.498; in assay [3] it was -0.14 and -0.299; in [4], 0.838 and 0.84; in assay [5], 0.506 and 0.368; in [6] it was 0.697 and 0.476. For the same compound, the composite z-score with Sam68 (KHDRBS1) was 0.31 and -0.264; in [7], -0.937 and -1.09; in [8] it was 0.0026 and -0.279. Besides, the composite Z-score in assay [1] was -0.862 (inactive) and 0.322 (inactive).

`C=CCN(CCCCC)C(=O)C(c1cccs1)N(CCOCCO)C(=O)/C=C\C(=O)O` (stereo not given): the composite z-score is -0.148 and -0.301 with Albumin (Bos taurus); -0.554 and -0.488 in [2]; -0.177 and -0.143 in assay [3]; 0.86 and 0.368 in assay [4]; -1.01 and -0.267 in assay [5]; -0.0541 and 0.235 in [6]. The composite z-score was -0.856 and -0.0967 in the assay on Sam68 (KHDRBS1); -1.91 and -1.04 in assay [7]; -0.611 and -0.988 in assay [8]. Also, the composite Z-score in assay [1] is -0.116 (inactive) and 0.239 (inactive).
